Drawing on PubChem BioAssay (Tox21), this text covers Potency and outcome for ten compounds.

Structures are written as SMILES. Records with an inconclusive call do not appear. Activity calls are given as the source filed them. Unless noted, calls come from the whole dose curve; as a rule, active = well fitted curve in the direction sought with a large enough effect in the repeat runs; inconclusive = weak or mixed curves; inactive = no such curve, though single readings can be large; an effect the other way counts as inactive or inconclusive.

Experiment [1] can be described thus: qHTS assay to identify aromatase inhibitors - cell viability counter screen (AID 743084).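 Note: cells stimulated with testosterone during compound exposure; nearly all actives have a fitted effect of over 55% in size.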 Note: potency is the fitted concentration of half-maximal effect.
For experiment [2], the target named is Aryl hydrocarbon receptor (Homo sapiens) (UniProt P35869). The experiment in a line: qHTS assay to identify small molecule that activate the aryl hydrocarbon receptor (AhR) signaling pathway (AID 743085).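 For activation: HG2L7.5c1 human HepG2 liver cells with stably integrated DRE-driven firefly reporter; series mostly up to about 70 µM.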 Note: nearly all actives have a fitted effect of over 15% in size. Note: potency is the fitted concentration of half-maximal effect. Summed up: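 Measured in HG2L7.5c1 cells: CellTiter-Fluor signal (30 min incubation, 37C) for viability, then luciferase luminescence (30 min, room temperature). Compound contact time was 24 h at 37C, following a 5 h pre-incubation.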
In general terms: Quantitative high-throughput screening tests each substance at several concentrations.

Experiment [3] concerns the target Peroxisome proliferator-activated receptor gamma (Homo sapiens) (UniProt P37231). The experiment can be described thus: qHTS assay to identify small molecule agonists of the peroxisome proliferator-activated receptor gamma (PPARg) signaling pathway (AID 743094; active = well fitted activation curve with a large enough effect in the signal ratio in the repeat runs, not every such curve was filed as active; the % refers to the signal ratio). The method in brief: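 Agonism was assessed in a beta-lactamase reporter system, HEK293H cells with a stably integrated UAS-bla construct under PPARg control; the 17 h treatment at 37C preceded a 1 h room-temperature FRET substrate read.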

Experiment [4] shares this target. The experiment in a line: qHTS assay to identify small molecule antagonists of the peroxisome proliferator-activated receptor gamma (PPARg) signaling pathway (AID 743191; calls by dose curve; note: nearly all actives have a fitted effect of over 30% in size; note: potency is the fitted concentration of half-maximal effect). The method in brief:
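GeneBLAzer PPARg UAS-bla HEK293H cells carrying a UAS-driven beta-lactamase reporter were plated at 3000 cells/well, preincubated 5 h at 37C, then given compound for 17 h at 37C; LiveBLAzer B/G FRET substrate was read after 1 h at room temperature.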

The nature of experiment [5]: qHTS assay to identify small molecule antagonists of the peroxisome proliferator-activated receptor gamma (PPARg) signaling pathway - cell viability counter screen (AID 743194). Note: nearly all actives have a fitted effect of over 55% in size. Note: potency is the fitted concentration of half-maximal effect. The following applies: Potency: co-treated with 50 nM rosiglitazone. The method in brief:
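PPARg-UAS-bla HEK293H cells were plated, rested 5 h at 37 C, then treated with compounds plus rosiglitazone (50 nM final) for 17 h at 37 C; viability was then read by CellTiter-Glo luminescence after 30 min at room temperature.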

The nature of experiment [6]: qHTS assay for small molecule agonists of the antioxidant response element (ARE) signaling pathway - cell viability counter screen (AID 743203; calls by dose curve; note: nearly all actives have a fitted effect of over 55% in size). Summed up:
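ATP content via CellTiter-Glo luminescence served as the viability measure. Cells: ARE-bla HepG2, 2,000 per well. Exposure: 16 hrs, 37C/5% CO2.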

The nature of experiment [7]: qHTS assay for small molecule activators of the heat shock response signaling pathway - cell viability counter screen (AID 743209). Note: nearly all actives have a fitted effect of over 50% in size. The method in brief:
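Compounds dissolved in DMSO were added to overnight-plated HSE-bla HeLa cells and left 5 h at 37 C. Cell viability was quantified by luminescence using CellTiter-Glo.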

Experiment [8] is described as follows: qHTS assay for small molecule activators of the heat shock response signaling pathway (AID 743210; active = well fitted activation curve with a large enough effect in the signal ratio in the repeat runs, with a control signal flat, not every such curve was filed as active; the % refers to the signal ratio;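 note: HeLa cells with beta-lactamase reporter driven by heat shock elements; series mostly up to about 63 µM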). The method in brief: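 Activation of heat shock element-controlled beta-lactamase expression is measured in HeLa cells by LiveBLAzer FRET fluorescence, with compound exposure lasting 5 h at 37 C and substrate loading 2.5 h at room temperature.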
Experiment [9] can be described thus: qHTS assay to identify small molecule agonists of the peroxisome proliferator-activated receptor delta (PPARd) signaling pathway - cell viability counter screen (AID 743211). Note: nearly all actives have a fitted effect of over 55% in size. The method in brief: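 Following 5 h plating at 37 C and 5% CO2, PPARd UAS-bla HEK293H cells took up test compounds for 17 h. Viability was quantified by luminescence 30 min after CellTiter-Glo addition at room temperature.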

The target in experiment [10] is Peroxisome proliferator-activated receptor delta (Homo sapiens) (UniProt Q03181). The experiment can be described thus: qHTS assay to identify small molecule agonists of the peroxisome proliferator-activated receptor delta (PPARd) signaling pathway (AID 743212; calls by dose curve). Summed up: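 Cells expressing a UAS-driven beta-lactamase reporter (PPARd-bla HEK293H) were given test compounds after a 5 h settle and kept at 37 C. Reporter activity was then measured as FRET fluorescence using LiveBLAzer B/G substrate.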

The nature of experiment [11]: qHTS assay to identify small molecule antagonists of the peroxisome proliferator-activated receptor delta (PPARd) signaling pathway - cell viability counter screen (AID 743213). Note: nearly all actives have a fitted effect of over 50% in size. Note: potency is the fitted concentration of half-maximal effect. Summed up: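 Luminescence from CellTiter-Glo, added after the bla read and incubated 30 min at room temperature, gives viability of HEK293H PPARd-bla cells exposed to compounds for 17 h at 37 C with 300 nM L165041.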

Experiment [12] concerns the target Peroxisome proliferator-activated receptor delta (Homo sapiens) (UniProt Q03181). The experiment in a line: qHTS assay to identify small molecule antagonists of the peroxisome proliferator-activated receptor delta (PPARd) signaling pathway (AID 743215; active = well fitted inhibition curve with a large enough effect in the signal ratio in the repeat runs, not every such curve was filed as active; the % refers to the signal ratio;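 note: cells stimulated with agonist L165041 at 300 nM final during compound exposure; series mostly up to about 62 µM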). Summed up: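 Here, a reporter line (HEK293H, beta-lactamase under a UAS) measures PPARd signaling. Compounds are tested against agonist L165041 at 300 nM final concentration over 17 h at 37 C, with fluorescence read after substrate.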

The target in experiment [13] is Bile acid receptor (Homo sapiens) (UniProt Q96RI1). The experiment in a line: qHTS assay to identify small molecule antagonists of the farnesoid-X-receptor (FXR) signaling pathway (AID 743217; active = well fitted inhibition curve with a large enough effect in the signal ratio in the repeat runs, not every such curve was filed as active; the % refers to the signal ratio). Summed up:
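Test compounds are pin-transferred onto FXR-bla HEK 293T cells, then chenodeoxycholic acid is added at 50 uM final. After 16 h at 37 °C, LiveBLAzer B/G substrate is applied for 2 h at room temperature and fluorescence read.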

Experiment [14] is described as follows: qHTS assay to identify small molecule agonists of the farnesoid-X-receptor (FXR) signaling pathway - cell viability counter screen (AID 743218). Note: nearly all actives have a fitted effect of over 45% in size. Note: potency is the fitted concentration of half-maximal effect. Summed up:
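Quantitative HTS counter screen measuring ATP-based viability via CellTiter-Glo luminescence in HEK 293T cells carrying a UAS-driven beta-lactamase reporter, after 16 h compound exposure at 37 C.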

Experiment [15] concerns the target Bile acid receptor (Homo sapiens) (UniProt Q96RI1). The experiment can be described thus: qHTS assay to identify small molecule agonists of the farnesoid-X-receptor (FXR) signaling pathway (AID 743220; active = well fitted activation curve with a large enough effect in the signal ratio in the repeat runs, not every such curve was filed as active; the % refers to the signal ratio). Summed up:
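FXR-UAS-bla HEK 293T cells carrying a UAS-driven beta-lactamase reporter were plated for 5 h at 37C/5% CO2, then exposed to DMSO-dissolved Tox21 10K compounds for 16 h at 37C. A LiveBLAzer B/G FRET substrate was loaded for 2 h at room temperature before fluorescence reading.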

The nature of experiment [16]: qHTS assay to identify small molecule antagonists of the farnesoid-X-receptor (FXR) signaling pathway - cell viability counter screen (AID 743221; active = well fitted cell-killing curve with a large enough effect in the repeat runs, not every such curve was filed as active; note: nearly all actives have a fitted effect of over 50% in size). Summed up: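 Compound effects on cell number were measured as CellTiter-Glo luminescence in HEK 293T cells expressing FXR-UAS-bla, after 16 h at 37 C with 50 uM CDCA (final).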
Experiment [17] concerns the target Vitamin D3 receptor (Homo sapiens) (UniProt P11473). The experiment in a line: qHTS assay to identify small molecule agonists of the vitamin D receptor (VDR) signaling pathway (AID 743222; calls by dose curve). Summed up:
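Tox21 cell reporter format: VDR-bla line, 16 h compound exposure in 5% CO2 at 37C, then fluorescence intensity after 2 h with LiveBLAzer B/G FRET substrate.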

Experiment [18] has the same target. The experiment can be described thus: qHTS assay to identify small molecule antagonists of the vitamin D receptor (VDR) signaling pathway (AID 743223; active = well fitted inhibition curve with a large enough effect in the signal ratio in the repeat runs, not every such curve was filed as active; the % refers to the signal ratio). The method in brief:
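Beta-lactamase activity in VDR-bla cells is measured by FRET substrate fluorescence (2 h, room temperature) after cells spend 16 h at 37C with test compound and 3 nM final 1alpha,25-dihydroxyvitamin D3.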

Experiment [19] is described as follows: qHTS assay for small molecule agonists of the antioxidant response element (ARE) signaling pathway (AID 743202; active = well fitted activation curve with a large enough effect in the signal ratio in the repeat runs, not every such curve was filed as active; the % refers to the signal ratio; note: potency is the fitted concentration of half-maximal effect). Summed up:
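Steps: seed ARE-bla HepG2 cells (2,000/well); incubate 5 h at 37 C; add compounds by pin tool; incubate 16 h at 37 C; add FRET substrate; read fluorescence after 2 h at RT.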

Peroxisome proliferator-activated receptor gamma (Homo sapiens), sequence (P37231 whole entry, looked up): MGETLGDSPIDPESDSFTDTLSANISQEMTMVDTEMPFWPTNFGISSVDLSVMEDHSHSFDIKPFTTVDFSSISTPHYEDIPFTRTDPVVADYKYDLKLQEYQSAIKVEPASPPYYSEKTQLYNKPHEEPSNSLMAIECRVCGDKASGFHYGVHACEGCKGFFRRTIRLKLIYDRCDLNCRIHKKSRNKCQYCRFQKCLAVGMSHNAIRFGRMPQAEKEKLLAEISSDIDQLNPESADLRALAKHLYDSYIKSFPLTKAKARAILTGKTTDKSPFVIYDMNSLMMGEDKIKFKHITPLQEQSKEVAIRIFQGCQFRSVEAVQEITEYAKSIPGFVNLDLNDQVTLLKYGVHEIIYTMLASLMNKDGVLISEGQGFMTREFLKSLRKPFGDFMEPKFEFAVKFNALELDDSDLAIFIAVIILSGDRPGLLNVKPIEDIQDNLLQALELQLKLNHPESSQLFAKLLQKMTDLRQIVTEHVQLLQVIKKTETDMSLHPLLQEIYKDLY
Vitamin D3 receptor (Homo sapiens), sequence (P11473 whole entry, looked up): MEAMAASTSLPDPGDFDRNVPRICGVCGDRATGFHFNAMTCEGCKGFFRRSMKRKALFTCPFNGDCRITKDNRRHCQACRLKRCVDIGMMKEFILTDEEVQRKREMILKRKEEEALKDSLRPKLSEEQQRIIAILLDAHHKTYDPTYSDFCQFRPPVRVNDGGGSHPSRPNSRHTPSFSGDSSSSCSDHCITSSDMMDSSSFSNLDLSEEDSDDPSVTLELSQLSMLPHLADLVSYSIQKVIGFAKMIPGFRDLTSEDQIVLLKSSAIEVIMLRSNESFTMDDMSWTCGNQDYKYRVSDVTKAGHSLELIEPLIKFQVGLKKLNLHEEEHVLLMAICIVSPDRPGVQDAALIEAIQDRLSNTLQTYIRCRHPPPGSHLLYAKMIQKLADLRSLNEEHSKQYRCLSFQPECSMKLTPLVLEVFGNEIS
Peroxisome proliferator-activated receptor delta (Homo sapiens), sequence (Q03181 whole entry, looked up): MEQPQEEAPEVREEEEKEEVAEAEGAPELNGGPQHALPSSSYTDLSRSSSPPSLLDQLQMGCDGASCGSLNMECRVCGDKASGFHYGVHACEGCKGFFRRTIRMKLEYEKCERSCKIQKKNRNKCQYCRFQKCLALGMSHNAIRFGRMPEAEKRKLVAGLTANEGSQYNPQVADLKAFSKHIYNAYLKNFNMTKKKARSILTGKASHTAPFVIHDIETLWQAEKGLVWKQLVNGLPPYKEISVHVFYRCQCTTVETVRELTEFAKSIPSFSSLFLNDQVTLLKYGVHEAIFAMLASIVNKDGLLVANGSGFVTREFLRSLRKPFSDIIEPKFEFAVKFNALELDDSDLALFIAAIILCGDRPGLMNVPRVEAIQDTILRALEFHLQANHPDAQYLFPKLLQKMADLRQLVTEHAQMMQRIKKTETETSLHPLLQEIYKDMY
Aryl hydrocarbon receptor (Homo sapiens), sequence (P35869 whole entry, looked up): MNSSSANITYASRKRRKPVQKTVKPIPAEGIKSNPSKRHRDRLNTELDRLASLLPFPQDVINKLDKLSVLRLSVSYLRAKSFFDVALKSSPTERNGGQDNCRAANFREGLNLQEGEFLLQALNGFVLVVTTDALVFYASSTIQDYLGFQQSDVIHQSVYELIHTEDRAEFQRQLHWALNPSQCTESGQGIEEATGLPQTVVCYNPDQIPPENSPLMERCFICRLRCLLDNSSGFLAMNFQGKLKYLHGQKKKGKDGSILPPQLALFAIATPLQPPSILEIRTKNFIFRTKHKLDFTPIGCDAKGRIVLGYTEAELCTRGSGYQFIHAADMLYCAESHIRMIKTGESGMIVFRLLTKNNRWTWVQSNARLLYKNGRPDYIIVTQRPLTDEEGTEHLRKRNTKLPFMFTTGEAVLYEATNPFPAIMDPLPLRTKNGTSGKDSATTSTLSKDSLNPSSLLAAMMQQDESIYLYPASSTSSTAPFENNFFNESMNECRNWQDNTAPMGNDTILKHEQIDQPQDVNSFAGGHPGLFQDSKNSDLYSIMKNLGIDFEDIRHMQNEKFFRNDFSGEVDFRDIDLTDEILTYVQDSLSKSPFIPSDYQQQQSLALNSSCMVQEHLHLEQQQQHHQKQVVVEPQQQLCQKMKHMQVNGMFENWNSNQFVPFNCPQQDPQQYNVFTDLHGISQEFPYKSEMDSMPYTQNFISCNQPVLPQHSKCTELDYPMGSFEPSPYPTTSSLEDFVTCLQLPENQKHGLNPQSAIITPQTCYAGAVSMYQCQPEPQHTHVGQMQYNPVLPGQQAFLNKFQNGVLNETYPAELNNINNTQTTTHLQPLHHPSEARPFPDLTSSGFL
Bile acid receptor (Homo sapiens), sequence (Q96RI1 whole entry, looked up): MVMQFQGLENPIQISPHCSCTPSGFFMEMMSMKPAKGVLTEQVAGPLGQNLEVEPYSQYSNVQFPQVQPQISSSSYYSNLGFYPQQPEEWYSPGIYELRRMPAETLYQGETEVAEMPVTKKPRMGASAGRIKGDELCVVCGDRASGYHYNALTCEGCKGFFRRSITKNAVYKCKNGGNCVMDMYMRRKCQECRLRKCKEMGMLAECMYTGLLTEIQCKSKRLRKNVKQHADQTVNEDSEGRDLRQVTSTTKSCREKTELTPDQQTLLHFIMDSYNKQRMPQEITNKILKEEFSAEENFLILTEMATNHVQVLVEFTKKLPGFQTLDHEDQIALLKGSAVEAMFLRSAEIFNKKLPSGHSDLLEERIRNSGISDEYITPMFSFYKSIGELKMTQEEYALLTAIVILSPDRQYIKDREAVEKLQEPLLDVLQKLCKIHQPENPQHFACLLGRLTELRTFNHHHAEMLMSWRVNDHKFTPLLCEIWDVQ

As to `NC(=O)C(Cl)(Cl)Cl`, the Potency entry in [1], in experiment [2], in [3], in experiment [4], in experiment [5] and in experiment [6] was “inactive” in each case. Further, the Potency result in [7], in experiment [9], in experiment [11], in [12], in experiment [13] and in experiment [14] was “inactive” each time. The Potency entry in experiment [16] was “inactive”. The compound was called inactive in experiment [8], in [10], in experiment [15], in experiment [17] and in [18].
With `CC(C)=CCOc1c2occc2cc2ccc(=O)oc12`, the Potency entry in experiment [1], in [3], in [4], in experiment [5], in experiment [6] and in experiment [7] was “inactive” each time. In addition, the Potency entry in experiment [9], in [11], in experiment [12], in [13], in [14] and in [16] was “inactive” each time. The Potency in [2] was 3.76 µM (active). The compound was called inactive in experiment [8], in experiment [10] and in experiment [15].
For the compound `COc1nn(C(=O)NS(=O)(=O)c2ccccc2OC(F)(F)F)c(=O)n1C`, the Potency result in experiment [1], in [2], in experiment [3], in experiment [4], in [5] and in experiment [6] was “inactive” throughout. Further, the Potency entry in experiment [7], in experiment [9], in experiment [11], in experiment [12], in [13] and in [14] was “inactive” throughout. In experiment [16], the Potency entry is “inactive”. Further, the outcome in experiment [8], in [10], in [15], in [17] and in experiment [18] was inactive.
For `O=S(=O)(Cl)c1ccccc1`, the Potency entry in experiment [1], in [2], in experiment [3], in [4], in experiment [5] and in experiment [19] was “inactive” throughout. Moreover, the Potency result in [6], in experiment [7], in [9], in experiment [11], in [13] and in experiment [14] was “inactive” in each case. Moreover, the Potency entry in experiment [16] was “inactive”. Further, the compound was called inactive in experiment [8], in experiment [10], in experiment [15], in experiment [17] and in [18].
Consider `Brc1ccc(Oc2ccccc2)cc1`, for which the Potency entry in experiment [1], in experiment [2], in experiment [3], in [5], in experiment [19] and in experiment [6] was “inactive” in each case. Also, the Potency entry in experiment [7], in [9], in experiment [11], in experiment [12], in experiment [14] and in [16] was “inactive” each time. Besides, the compound was called inactive in experiment [8], in experiment [10], in [17] and in experiment [18].
Consider `O=C(Nc1ccccc1)Nc1cnns1`, for which the Potency entry in experiment [1], in [3], in experiment [4], in [5], in experiment [6] and in [7] was “inactive” each time. For the same compound, the Potency result in experiment [9], in [11], in experiment [12] and in experiment [13] was “inactive” throughout. Further, the Potency in experiment [2] was 15.3 µM (active). Further, the compound was classed as inactive in experiment [8], in [10], in experiment [15] and in experiment [17].
For `NC(=O)CI`, the Potency entry in [1], in experiment [2], in experiment [3], in [4], in [19] and in [6] was “inactive” in each case. For the same compound, the Potency entry in experiment [7], in experiment [9], in experiment [11], in experiment [14] and in experiment [16] was “inactive” throughout. For the same compound, the result in experiment [8], in experiment [10], in experiment [17] and in [18] was inactive.
Consider `CN1[C@@H]2CC[C@H]1CC(OC(=O)c1cc(Cl)cc(Cl)c1)C2` (stereo partly drawn), for which the Potency entry in [1], in [2], in experiment [3], in experiment [4], in experiment [7] and in experiment [9] was “inactive” in each case. For the same compound, the Potency result in experiment [12] is “inactive”. Also, the outcome in experiment [8] and in [10] was inactive.
Regarding `O=C1C(Cl)C(CCl)CN1c1cccc(C(F)(F)F)c1` (stereo not drawn), the Potency entry in experiment [1], in experiment [3], in [5], in experiment [6], in experiment [7] and in [9] was “inactive” each time. Also, the Potency result in experiment [11], in [12], in experiment [14] and in experiment [16] was “inactive” throughout. The figures for the Potency in experiment [2] and in experiment [4] were 48.6 µM (active) and 21.9 µM (active), respectively. For the same compound, the result in experiment [8], in experiment [10] and in experiment [17] was inactive.
Consider `CCOP(=S)(OCC)SCn1nnc2ccccc2c1=O`, for which the Potency was 54.5 µM (active) in experiment [1]; 43.6 µM (active) in [5]; 3.06 µM (active) in experiment [19]; 54.9 µM (active) in experiment [11]; 43.6 µM (active) in experiment [14]. The Potency entry in experiment [2], in [3] and in [7] was “inactive” each time.
